# Source: PubChem BioAssay (NCATS)
# Results filed as inconclusive are left out. Where a call stands in place of a potency, no number is given. Unmarked numbers belong to inactive results. The source made the active and inactive calls. Calls follow the shape of the dose curve; as a rule, active = well fitted cell-killing curve with a large enough effect; inconclusive = small, poorly fitted or top-dose-only effect, or effect the other way; inactive = flat fitted curve, though single readings scatter. Where a SMILES comes first, the peptide text is derived from it. [ ]: non-standard residue; d: D form. pGlu = O=C1CC[C@@H](C(=O)O)N1
# How the values were obtained:
# Assay in all cases: Primary qHTS to identify gynecologic anti-cancer compounds using libraries of approved drugs and bioactive compounds (AID 1345084); also: nearly all actives have a fitted effect of over 55% in size
# Conditions in all cases: Gynecologic cancer cell panel viability, ATPlite luminescence, 48 h; series mostly up to 57.5 µM
# [1] = test system: OV90
# Method in brief: (§1)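 Luminescence from the ATPlite ATP-monitoring reagent indicates viable cell number; lower signal means cytotoxicity. Cells received compound 16 h after seeding and were exposed for 48 h across five concentrations.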
# [2] = test system: PA-1
# Method in brief: as §1
# [3] = test system: SKOV3
# Method in brief: as §1
# [4] = test system: Tov-21-G
# Method in brief: as §1
# [5] = test system: Tov112D
# Method in brief: as §1
# Potency is read from the fitted curve at half-maximal effect.
SMILES,Potency [1],Potency [2],Potency [3],Potency [4],Potency [5],"activity change, negative = cytotoxicity [1]","activity change, negative = cytotoxicity [2]","activity change, negative = cytotoxicity [3]","activity change, negative = cytotoxicity [4]","activity change, negative = cytotoxicity [5]"
CC(=O)[C@H]1CC[C@H]2[C@@H]3C=CC4=CC(=O)CC[C@@]4(C)[C@@H]3CC[C@]12C,inactive,inactive,inactive,inactive,inactive,,,,,
C#CC(C)(CC)OC(=O)c1ccccc1C(=O)O (stereo not given),inactive,inactive,inactive,inactive,inactive,,,,,
CC(C)(Oc1ccc(Cl)cc1)C(=O)OCCCOC(=O)C(C)(C)Oc1ccc(Cl)cc1,inactive,inactive,inactive,inactive,inactive,,,,,
CC(=O)c1ccc(O)c(C(N)=O)c1,inactive,inactive,inactive,inactive,inactive,,,,,
C/C(=C1\CCOC(=O)S1)N(C=O)Cc1cnc(C)nc1N,inactive,inactive,inactive,inactive,inactive,,,,,
N[C@@H](Cn1ccc(=O)c(O)c1)C(=O)O,,,,,,12.3% [at 6.55 µM],16.1% [at 6.55 µM],23.2% [at 6.55 µM],-4.16% [at 6.55 µM],12.5% [at 6.55 µM]
CCC(=O)O[C@H]1[C@H](O[C@@H]2[C@@H](C)[C@H](O[C@H]3C[C@@](C)(OC)[C@@H](O)[C@H](C)O3)[C@@H](C)C(=O)O[C@H](CC)[C@@](C)(O)[C@H](O)[C@@H](C)C(=O)[C@H](C)C[C@@]2(C)O)O[C@H](C)C[C@@H]1N(C)C,inactive,inactive,inactive,inactive,inactive,,,,,
CCNC(=O)[C@@H]1CCCN1C(=O)[C@H](CCCN=C(N)N)NC(=O)[C@H](CC(C)C)NC(=O)CNC(=O)[C@H](Cc1ccc(O)cc1)NC(=O)[C@H](CO)NC(=O)[C@H](Cc1c[nH]c2ccccc12)NC(=O)[C@H](Cc1cnc[nH]1)NC(=O)[C@@H]1CCC(=O)N1 ([pGlu]HWSYGLRP-NHEt),inactive,inactive,inactive,inactive,inactive,,,,,
Nc1nc(=O)n([C@@H]2O[C@H](CO)[C@@H](O)[C@@H]2F)cc1I,inactive,inactive,inactive,inactive,inactive,,,,,
CC(C)=CCNc1ncnc2c1ncn2[C@@H]1O[C@H](CO)[C@@H](O)[C@H]1O,17.8 µM (active),7.94 µM (active),11.2 µM (active),10 µM (active),7.08 µM (active),,,,,
CCOC(=O)CN1CCCC1=O,inactive,inactive,inactive,inactive,inactive,,,,,
C#Cc1ccc(-c2ccccc2F)cc1,inactive,inactive,inactive,inactive,inactive,,,,,
Oc1cccc2[nH]ccc12,inactive,inactive,inactive,inactive,inactive,,,,,
CCN1CCN(c2cc(-c3ccc(F)cc3)c3c(n2)CCCCCC3)CC1,inactive,inactive,inactive,inactive,inactive,,,,,
OC1(c2ccccc2)CCNCC1,inactive,inactive,inactive,inactive,inactive,,,,,
COCCOCC(OC)OC,inactive,inactive,inactive,inactive,inactive,,,,,
CC1(C)OC(=O)Nc2ccc(Br)cc21,inactive,inactive,inactive,inactive,inactive,,,,,
COc1cc(/C=C/C(N)=O)cc(OC)c1OC,inactive,inactive,inactive,inactive,inactive,,,,,
C[C@@H]1CCC[C@H](C)N1CCCC(O)(c1ccccc1)c1ccccn1 (stereo not given in full),inactive,inactive,inactive,inactive,inactive,,,,,
CCOC(=O)c1cc(=O)c2c(OCC(COc3cccc4oc(C(=O)OCC)cc(=O)c34)OC(=O)[C@@H](N)CCCCN)cccc2o1,inactive,inactive,inactive,inactive,inactive,,,,,
CCCC(=O)Nc1ccc(O)c(C(C)=O)c1,inactive,inactive,inactive,inactive,inactive,,,,,
C/C=C(/C(=C/C)c1ccc(OC(C)=O)cc1)c1ccc(OC(C)=O)cc1,inactive,inactive,inactive,inactive,inactive,,,,,
Cc1ccc2c(Cl)cc(Cl)c(O)c2n1,inactive,inactive,inactive,inactive,inactive,,,,,
COC(=O)CCCCC(CCSS/C(CCO)=C(\C)N(C=O)Cc1cnc(C)nc1N)SC(C)=O (stereo not given),inactive,inactive,inactive,inactive,inactive,,,,,
O=C1Nc2cc(Cl)ccc2Oc2ccccc21,inactive,inactive,inactive,inactive,inactive,,,,,
O=C1CC2(CCCC2)CC(=O)N1,inactive,inactive,inactive,inactive,inactive,,,,,
CO/N=C(\C(=O)O)c1csc(NC(=O)CCl)n1,inactive,inactive,inactive,inactive,inactive,,,,,
COC(=O)c1cc(S(N)(=O)=O)ccc1OC,inactive,inactive,inactive,inactive,inactive,,,,,
Cc1sccc1Br,inactive,inactive,inactive,inactive,inactive,,,,,
